Rows were chosen to be rich in hits. Some 21% of all compounds tested hit in one or more screens of this group.
ClpP mod – qHTS Assay for Activators of ClpP. Potency, µM (titrated, usually from 57.5 µM), for inactives: at the top dose activity change, negative = active. purified B. subtilis ClpP, FRET peptide cleavage, 20 min. 340,000 tested, 1.9% active; active means well fitted falling curve with a large enough effect; inconclusive means small, poorly fitted or top-dose-only effect; inactive means no such curve, though single readings can be large or run the other way; further: potency means the concentration at half of the fitted maximal effect; the source files actives as falling curves though it sought activators and does not explain the sign; nearly all actives have a fitted effect of over 65% in size
Target sequence (P80244 whole entry, looked up): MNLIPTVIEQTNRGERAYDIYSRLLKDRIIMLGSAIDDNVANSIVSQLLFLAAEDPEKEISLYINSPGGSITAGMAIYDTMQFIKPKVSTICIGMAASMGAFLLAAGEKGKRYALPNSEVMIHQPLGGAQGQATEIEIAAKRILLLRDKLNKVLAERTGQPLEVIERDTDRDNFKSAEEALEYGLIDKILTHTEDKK
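ClpP 10 microg/mL final, pH 8 Tris/KCl buffer with BSA, glycerol, Tween-20; compound pinned in; FRET-FV substrate; RT 20 min; Ex320/Em430; ΔFRET vs ADEP 5.8 microM, DMSO, no enzyme.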
DRD3 antagonist – D3 dopamine receptor (human) antagonism. D3R cells, DiscoveRx beta-arrestin luminescence, antagonist mode; hits give low values. max response, negative = inhibition, %. 360,000 tested, 2.5% active; in the data active means max response below about -50%; inconclusive means no clear call, values can overlap the other calls; further: on the % scale 0 is the no-effect control and ±100 the full control effect
Target sequence (P35462 whole entry, looked up): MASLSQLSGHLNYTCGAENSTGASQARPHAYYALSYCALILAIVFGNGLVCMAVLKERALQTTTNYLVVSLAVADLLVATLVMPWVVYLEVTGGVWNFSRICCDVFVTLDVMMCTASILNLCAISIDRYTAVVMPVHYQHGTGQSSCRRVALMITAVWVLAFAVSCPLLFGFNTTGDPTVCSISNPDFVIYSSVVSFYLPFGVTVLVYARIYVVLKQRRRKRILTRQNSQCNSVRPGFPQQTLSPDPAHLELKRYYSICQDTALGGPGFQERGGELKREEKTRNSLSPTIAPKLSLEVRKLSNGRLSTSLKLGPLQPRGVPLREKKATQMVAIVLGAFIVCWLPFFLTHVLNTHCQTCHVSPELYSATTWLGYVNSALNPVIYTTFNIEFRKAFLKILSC
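Cells plated overnight at 1500 cells/well, then exposed to library compounds with dopamine controls for 90 minutes at 37 degrees C. DiscoveRx reagent added for 30–60 minutes at room temperature; luminescence read, quantitative HTS format.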
DT40 TDP1 CPT – growth inhibition of DT40 Tdp1-/-;hTDP1 cells with camptothecin (screen for TDP1 inhibitors) | chicken DT40 Tdp1-/-;hTDP1 cells + 20 nM CPT, ATP luminescence, 48 h | Potency, µM (highest dose often 46.2 µM), without a hit: at the top dose activity change, negative = growth inhibition, usual class: inhibitors | 420,000 tested, 12% active; further: potency means the concentration at half of the fitted maximal effect; on the % scale 0 is the no-effect control and ±100 the full control effect; nearly all actives have a fitted effect of over 55% in size
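Chicken DT40 Tdp1-/- cells stably complemented with human TDP1 were seeded at 400 cells/well in medium containing 20 nM camptothecin, exposed to pin-transferred compounds, and grown at 37 °C for at least 48 hr. Viability was read as ATP luminescence.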
DRD3 agonist – agonists of human D3 dopamine receptor; 410,000 tested, 0.58% active; AID 652048; D3R DiscoveRx beta-arrestin cells, luminescence, 90 min; max activation, %; P35462; in the data active means max activation above about 30%; further: 0% is about no effect
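Cells at 1500/well, incubated overnight, then treated with pinned compounds (dopamine as control) for 90 min at 37 degrees C. DiscoveRx reagent added for 30 - 60 minutes at room temperature; luminescence read.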
IL1B secr inh – inhibitors of inflammasome signaling (IL-1 beta secretion); THP-1 LPS/ATP IL-1B secretion, AlphaLISA, 16 h; hits give low values; activity change, % at 57.5 µM; 360,000 tested, 4.7% active; AID 743279; in the data active means activity change below about -50%; inconclusive means mostly about -30% to -49%; further: on the % scale 0 is the no-effect control and ±100 the full control effect
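Secreted IL-1B measured by AlphaLISA bead assay after 16 h compound exposure of THP-1 cells; compounds (final up to 57.5 uM) added 1 h before LPS (250 ng/mL) and ATP (1.25 mM) stimulation; lower signal means less secretion.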
TDP1 cell noCPT – qHTS for Inhibitors of human tyrosyl-DNA phosphodiesterase 1 (TDP1): qHTS in cells in absence of CPT; DT40 Tdp1-/- hTDP1 cells, no CPT, ATP luminescence, 48 h; Potency, µM (highest dose often 46.2 µM), without a hit: at the top dose activity change, negative = growth inhibition, hits mostly inhibitors; 420,000 tested, 15% active; AID 686978, 2013; further: potency means the concentration at half of the fitted maximal effect; on the % scale 0 is the no-effect control and ±100 the full control effect; nearly all actives have a fitted effect of over 55% in size
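Readout: luminescence from CellTiter-Glo after 30 min in the dark at RT. Cells: DT40 Tdp1-/- with stable hTDP1, 400/well. Exposure: compounds alone, ≥48 hr, 37 °C.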
Starred values were filed as active, the others as inactive; ? = inconclusive; . = no result shown; [ ] = another dose, or the depositor's remark. Unless noted, the call rests on the fitted dose curve; in most records, active means well fitted inhibition curve with a large enough effect; inconclusive means small, poorly fitted or top-dose-only effect; inactive means flat fitted curve, though single readings scatter.

SMILES | ClpP mod | DRD3 antagonist | DT40 TDP1 CPT | DRD3 agonist | IL1B secr inh | TDP1 cell noCPT
CCS(=O)(=O)N1CCC2(CC1)OCCN2S(=O)(=O)c1ccc(OC)cc1 | 1% | 35 | -20% | 5 | 16 | 0%
CCOCC(=O)Nc1ccc(S(=O)(=O)N2CCC(c3nc4ccccc4[nH]3)CC2)cc1 | -11% | -1 | -24% | 8 | -9 | ?
Cc1nc(C)c(-c2ccc(SCC(=O)Nc3ccc(Br)cc3)nn2)s1 | -1% | . | 21µM* | -3 | . | ?
CC(NS(=O)(=O)CCNC(=O)c1ccccc1)c1ccccc1 (stereo not drawn) | -1% | 3 | 9% | -3 | -5 | 4%
CCc1ccc2c(c1)c(=O)c(S(=O)(=O)c1ccc(F)cc1)cn2CC(=O)Nc1ccccc1OC | -6% | . | 5% | -14 | . | -20%
Cc1ccc2nc3sc(C(=O)N4CCCc5ccccc54)c(N)c3cc2c1 | -2% | ? | ? | -29 | 24 | 15µM*
CC(C)(C)c1ccc(C(=O)N/C(=C\c2cccs2)C(=O)N2CCOCC2)cc1 | . | -1 | -29% | -3 | 6 | 21µM*
CC(=O)N1c2ccc(S(=O)(=O)NCC3CCC(C(=O)NC4CCC(C)CC4)CC3)cc2CC1C (stereo not drawn) | 0% | 6 | ? | 3 | 31 | -24%
COc1ccccc1C(C)NCC(=O)NCc1ccc(C)cc1 (stereo not drawn) | -1% | -58* | 12% | -36 | 11 | -1%
CN(C)CCN(C(=O)c1ccco1)c1nc2c(F)cc(F)cc2s1 | -3% | . | ? | -25 | . | ?
O=C(CN1CCN(c2ccccc2)CC1)N1CCN(c2ccccc2)CC1 | 0% | -22 | ? | 10 | 8 | ?
CC(=O)c1cc(NC(=O)c2ccccc2)c(=O)oc1C | . | 3 | ? | -2 | -102* | 33µM*
COc1ccc(C(=O)O)cc1S(=O)(=O)N1CCCc2ccccc21 | -1% | 7 | 8% | 5 | 35 | -3%
CCCN(CC(=O)Nc1ccccc1OC)C(=O)c1ccc2[nH]c3c(c2c1)CC(C)CC3 (stereo not drawn) | -8% | 26 | ? | 13 | -59* | ?
CSCCC(NC(=O)CCC(=O)OCC(=O)[C@@]1(O)CCC2[C@@H]3CCC4=CC(=O)C=C[C@]4(C)C3[C@@H](O)C[C@@]21C)C(=O)O (stereo partly drawn) | -4% | -9 | -14% | 2 | -55* | -2%
CC1CCCN(C(=O)CCNS(=O)(=O)c2ccc(Br)cc2)C1 (stereo not drawn) | -5% | 4 | -24% | -1 | -13 | -22%
COc1cccc(N2CCN(C(=O)c3ccc(CS(=O)c4ccccc4C)o3)CC2)c1 (stereo not drawn) | . | -13 | 0.52µM* | -14 | 28 | 0.58µM*
Brc1ccccc1OCCCN1CCCCCC1 | . | -82* | -28% | -24 | -4 | ?
COc1ccccc1N1CCN(C(=O)c2cc3c(s2)CCC3)CC1 | -1% | -7 | ? | -13 | 24 | 29µM*
CC(NC(=O)C(=O)NCCN1CCN(C(=O)c2ccccc2Br)CC1)c1ccccc1 (stereo not drawn) | . | -12 | -8% | -9 | 6 | -4%
CC(C)C[C@H]1COc2cc(N3CCN(Cc4ccccc4F)CC3)ccc2S(=O)(=O)N1 | -3% | -66* | ? | -9 | 14 | ?
CCOC(=O)c1sc(NC(=O)C2CC(=O)N(c3ccc(OC)cc3)C2)nc1C (stereo not drawn) | . | 7 | -4% | 12 | 26 | -11%
COc1ccc(N(CC(=O)Nc2cccc(N(C)S(C)(=O)=O)c2)S(=O)(=O)c2ccccc2)cc1Cl | 0% | 8 | 10µM* | -1 | -1 | 21µM*
COc1cc(Cn2c3ccc(NC(=O)CC(C)C(F)(F)F)cc3c(=O)n2C)ccc1F (stereo not drawn) | 4% | 21 | ? | 7 | -14 | 16µM*
O=C(Nc1ccc(N2CCN(C(=O)c3ccccc3)CC2)cc1)c1ccc([N+](=O)[O-])o1 | 3% | -56* | 2.1µM* | -16 | -96* | 1.8µM*
SMILES | ClpP mod | DRD3 antagonist | DT40 TDP1 CPT | DRD3 agonist | IL1B secr inh | TDP1 cell noCPT
CCn1c(C(=O)N2CCC(C(=O)NCCc3ccc(OC)cc3OC)CC2)cc2sccc21 | 1% | . | 21µM* | 5 | . | 15µM*
O=C(N(c1ccccn1)c1ccccn1)C12CC3CC(CC(C3)C1)C2 | 0% | 1 | 0% | 4 | 33 | -2%
CCOC(=O)N1CCN(C(=O)/C=C/c2c(C)nn(-c3ccc(F)cc3)c2Cl)CC1 | 0% | 20 | ? | 15 | 0 | 13µM*
COc1cccc(CN2CCCC(c3nc(-c4ccncc4)ncc3-c3ccccc3)C2)c1O (stereo not drawn) | . | . | ? | . | . | 16µM*
COc1ccc(-c2cc(C(=O)N3CCCCCC3)c3ccccc3n2)c(OC)c1 | 3% | 2 | ? | 1 | ? | 12µM*
COc1ccc(OC)c(CCNC(=O)c2cnn(-c3ccccc3Cl)c2C2CCN(C(=O)OC(C)(C)C)CC2)c1 | 1% | . | 18µM* | 4 | . | 13µM*
COc1ccc(NC(=O)COc2cccc3c2CCN(Cc2cccnc2)C3=O)c(OC)c1 | 0% | 27 | 12µM* | 15 | -26 | 10µM*
CCOC(=O)c1c(NC(C)=O)sc2c(O)c(CN3CCN(CC)CC3)ccc12 | 1% | 3 | ? | -25 | -63* | -17%
Cc1ccc(S(=O)(=O)N(C)CCCC(=O)Nc2ccncc2)cc1 | -2% | 1 | 10µM* | -2 | 36 | 13µM*
CN1CCc2[nH]c3ccc(Cl)cc3c2C1 | -5% | . | 4% | . | . | -25%
Cn1nnnc1SCC(=O)N(C1CCCCC1)C1CCS(=O)(=O)C1 (stereo not drawn) | . | 3 | 7% | 10 | 13 | 2%
COc1ccc(CNC(=O)c2cn(Cc3ccc(S(=O)(=O)N(C)C)cc3)c(=O)s2)cc1 | -4% | 7 | ? | 7 | -23 | ?
O=C(c1cccc(Cn2cccn2)c1)N1CCC(n2c(C3CCCO3)nc3cc(C(F)(F)F)ccc32)CC1 (stereo not drawn) | . | . | 5%[9.04 µM] | . | . | -4%
O=C(O)CCC(=O)C(=O)O | . | . | 14% | 4 | . | 9%
